In the antibiotic and cytotoxicity screens of Wong et al. (2023) one finds growth inhibition call data, which are given here for 60 compounds.

Hit rate of the full screen: of about 39,000 compounds, about 500 (1.3%) were called active. Many of the other results were omitted from the sample, so actives are more common in it than they were.

The assay deals with S. aureus RN4220. As to the kind of experiment: growth inhibition call (relative growth <= 0.2). The conditions noted are these: 50 µM.
With `CC(=O)c1c(C)nn(CC(=O)O)c1C`, the growth inhibition call is “inactive”.
For the compound `CCCC(=O)Nc1ccc2c(c1)OC[C@@H](C)N(C(=O)Cc1cccnc1)C[C@@H](C)[C@H](OC)CN(C)C2=O`, the growth inhibition call is “inactive”.
With `CCc1nc2ccc(C(=O)NCCN3CCNC3=O)cn2c1N(CC)Cc1cccc(Br)c1`, the growth inhibition call was “inactive”.
Under `OC[C@H]1O[C@H]2O[C@@H]3[C@@H](O)[C@H](O)[C@H](O[C@@H]4[C@@H](O)[C@H](O)[C@H](O[C@@H]5[C@@H](O)[C@H](O)[C@H](O[C@@H]6[C@@H](O)[C@H](O)[C@H](O[C@@H]7[C@@H](O)[C@H](O)[C@H](O[C@@H]8[C@@H](O)[C@H](O)[C@H](O[C@@H]1[C@@H](O)[C@@H]2O)O[C@@H]8CO)O[C@@H]7CO)O[C@@H]6CO)O[C@@H]5CO)O[C@@H]4CO)O[C@@H]3CO` stands “inactive”; under `O=C(C[C@@H]1CC[C@H]2[C@@H](COC[C@H](O)CN2C(=O)Nc2cccc(Cl)c2)O1)NCc1ccccc1F`, “active”.
Turning to `CCN(CC)C(C)CN1c2ccccc2Sc2ccccc21.Cl` (stereo not given), the growth inhibition call was “inactive”.
`CS(=O)(=O)N1[C@@H]2c3ccc(-c4cccc(F)c4)c(=O)n3C[C@H]1[C@H](CO)[C@H]2C(=O)N1CCOCC1`: the growth inhibition call is “inactive”.
As to `Cc1noc(C)c1NC(=O)Nc1ccc2c(c1)C(=O)N([C@@H](C)CO)C[C@@H](C)[C@@H](CN(C)Cc1ccc(C(=O)O)cc1)OCCCC[C@H](C)O2`, the growth inhibition call was “inactive”.
For `Cc1ccc(S(=O)(=O)N(C)C[C@@H]2OCCCC[C@H](C)Oc3ccc(NC(=O)C4CCCCC4)cc3C(=O)N([C@@H](C)CO)C[C@@H]2C)cc1`, the growth inhibition call is “inactive”.
For `C[C@@H]1CN([C@H](C)CO)C(=O)CCCn2nncc2CO[C@@H]1CN(C)C(=O)Nc1ccc(C(F)(F)F)cc1`, the growth inhibition call is “inactive”.
`C[C@H]1CN([C@@H](C)CO)C(=O)c2cccc(NC(=O)Nc3ccc(C(F)(F)F)cc3)c2O[C@@H]1CN(C)C(=O)Nc1ccc(F)cc1`: the growth inhibition call was “inactive”.
For `COC(=O)[C@@]12O[C@@H]1[C@H](O[C@@H]1O[C@H](CO)[C@@H](O)[C@H](O)[C@H]1O)C[C@H]1[C@]3(C)C[C@@H](c4ccoc4)OC(=O)[C@H]3CC[C@]12C`, the growth inhibition call was “inactive”.
In the case of `Cn1cnc(CCNC(=O)C[C@H]2CC[C@@H]3[C@H](COC[C@H](O)CN3C(=O)Nc3ccc(C(F)(F)F)cc3)O2)c1`, the growth inhibition call is “active”.
In the case of `COc1ccc(S(=O)(=O)N(C)C[C@H]2Oc3ccc(NC(=O)C4CC4)cc3C(=O)N([C@@H](C)CO)C[C@@H]2C)cc1`, the growth inhibition call is “inactive”.
On to `Cc1cc2nc(C(=O)NC[C@H]3CCCS(=O)(=O)C3)cc(-c3ccccc3Cl)c2c(C)c1-c1ccncc1`, for which the growth inhibition call is “inactive”.
Under `O=C(CCCCCC(=O)Nc1ccccc1O)N/N=C/C[P+](c1ccccc1)(c1ccccc1)c1ccccc1` stands “inactive”; under `Cc1noc(C)c1S(=O)(=O)Nc1ccc2c(c1)CC(=O)N([C@@H](C)CO)C[C@H](C)[C@H](CN(C)S(=O)(=O)c1ccccc1)O2`, “inactive”.
Under `Cc1noc(C)c1NC(=O)N(C)C[C@@H]1Oc2ccc(NS(=O)(=O)c3cn(C)cn3)cc2CC(=O)N([C@H](C)CO)C[C@@H]1C` stands “inactive”.
Take `Cc1noc(C)c1NC(=O)Nc1ccc2c(c1)C(=O)N([C@H](C)CO)C[C@@H](C)[C@H](CN(C)S(=O)(=O)c1cn(C)cn1)O2`: the growth inhibition call was “inactive”.
With `Cc1cc(C)cc(C(=O)N(C)[C@H](Cc2ccc(-c3ccccc3)cc2)C(=O)N[C@@H](Cc2c[nH]c3ccccc23)C(=O)O)c1`, the growth inhibition call was “active”.
In the case of `NC(=O)N1C(=O)[C@H]2[C@H](C1=O)[C@H]1C=C(CCCO)[C@@H]2[C@H](c2cccs2)N1Cc1cc2c(cc1Br)OCO2`, the growth inhibition call is “inactive”.
Turning to `COc1cccc2c1C(=O)c1c(O)c3c(c(O)c1C2=O)CC(O)(C(=O)CO)CC3OC1CC(N)C(O)C(C)O1.Cl` (stereo not given), the growth inhibition call was “inactive”.
Consider `C[C@H](CO)N1C[C@H](C)[C@H](CN(C)S(=O)(=O)c2cn(C)cn2)Oc2ccc(NC(=O)Cc3cn(C)c4ccccc34)cc2C1=O`, for which the growth inhibition call is “inactive”.
Consider `COc1ccc(NC(=O)Nc2ccc3c(c2)CC(=O)N([C@@H](C)CO)C[C@H](C)[C@H](CN(C)S(=O)(=O)c2c(C)noc2C)O3)cc1`, for which the growth inhibition call was “inactive”.
For the compound `C[C@@H]1CCCCO[C@@H](CN(C)Cc2ccccc2)[C@H](C)CN([C@H](C)CO)C(=O)c2cc(NC(=O)Nc3ccccc3)ccc2O1`, the growth inhibition call was “inactive”.
For the compound `CCCCCCC#C[Si](O[C@H](c1ccccc1)c1cn(Cc2cccc(Cl)c2)nn1)(C(C)C)C(C)C`, the growth inhibition call is “inactive”.
Turning to `C[C@@H]1CCCCO[C@@H](CN(C)C(=O)Nc2ccc(C(F)(F)F)cc2)[C@@H](C)CN([C@H](C)CO)C(=O)c2cc(NS(=O)(=O)c3cn(C)cn3)ccc2O1`, the growth inhibition call was “inactive”.
Turning to `CC(=O)C1CCC2C3CC=C4CC(OC(=O)CCC(=O)O)CCC4(C)C3CCC12C` (stereo not given), the growth inhibition call was “inactive”.
`CC(C)NC(=O)N(C)C[C@@H]1Oc2cc(C#Cc3ccc(F)cc3)ccc2S(=O)(=O)N([C@H](C)CO)C[C@H]1C`: the growth inhibition call is “inactive”.
On to `C[C@H](CO)N1C[C@H](C)[C@@H](CN(C)Cc2ccc(Cl)c(Cl)c2)Oc2ccc(NC(=O)Nc3cccc4ccccc34)cc2C1=O`, for which the growth inhibition call is “inactive”.
Consider `Cc1cncc2cccc(S(=O)(=O)N[C@H]3CN[C@@H](COC(=O)NCCOCCOCCN)C3)c12`, for which the growth inhibition call is “inactive”.
Under `CON=C(C(=O)NC1C(=O)N2C(C(=O)[O-])=C(CSc3nc(=O)c([O-])nn3C)CSC12)c1csc(N)n1.O.O.O.[Na+].[Na+]` (stereo not given) stands “inactive”; under `C[C@H](CO)N1C[C@H](C)[C@H](CN(C)S(=O)(=O)c2ccc(Cl)cc2)Oc2c(NC(=O)C3CCOCC3)cccc2C1=O`, “inactive”; under `O=S(=O)(Cc1ccccc1)Nn1cnnc1`, “inactive”.
Regarding `CC(=O)N(C)C1(c2ccccc2)CCN(CCC[C@]2(c3ccc(Cl)c(Cl)c3)CCCN(C(=O)c3ccccc3)C2)CC1`, the growth inhibition call was “inactive”.
As to `C[C@@H]1CN([C@H](C)CO)C(=O)c2cccc(NC(=O)Nc3cccc4ccccc34)c2O[C@@H]1CN(C)C(=O)Nc1ccc2c(c1)OCO2`, the growth inhibition call is “inactive”.
Take `C[C@@H]1CN([C@@H](C)CO)C(=O)c2cc(NC(=O)Cn3cnnn3)ccc2O[C@H]1CN(C)CC1CCCCC1`: the growth inhibition call is “inactive”.
Under `NCC1OC(OC2C(CO)OC(OC3C(O)C(N)CC(N)C3OC3OC(CO)C(O)C(O)C3N)C2O)C(N)C(O)C1O.O=S(=O)(O)O` (stereo not given) stands “active”.
For `CCCC#Cc1ccc2c(c1)O[C@@H](CN(C)S(=O)(=O)c1cccc(F)c1)[C@@H](C)CN([C@H](C)CO)S2(=O)=O`, the growth inhibition call is “inactive”.
In the case of `C=C[C@H]1CCC=C2C(=O)CCC[C@@H]21`, the growth inhibition call is “inactive”.
Turning to `C[C@H](CO)N1C[C@H](C)[C@H](CN(C)C(=O)Nc2cccc(C(F)(F)F)c2)OCc2cnnn2CCCC1=O`, the growth inhibition call was “active”.
Consider `CCCC#Cc1cnc2c(c1)C(=O)N([C@@H](C)CO)C[C@H](C)[C@@H](CN(C)S(=O)(=O)c1cn(C)cn1)O2`, for which the growth inhibition call was “inactive”.
Under `C[C@H]1OC(=O)c2c(O)ccc(O)c2[C@H]1O` stands “inactive”; under `C/C(=C\C(=O)OCCCCCCCCC(=O)O)C[C@@H]1OC[C@H](C[C@@H]2O[C@H]2[C@@H](C)[C@H](C)O)[C@@H](O)[C@H]1O`, “inactive”; under `C1CCC(C(CC2CCCCN2)C2CCCCC2)CC1.O=C(O)C=CC(=O)O` (stereo not given), “active”.
Under `O=C(C[C@@H]1CC[C@H]2NC[C@H](O)COC[C@@H]2O1)NCCN1CCCCC1` stands “inactive”; under `C[C@@H]1CN([C@H](C)CO)C(=O)c2cc(NC(=O)Nc3cccc4ccccc34)ccc2O[C@@H](C)CCCCO[C@H]1CN(C)S(=O)(=O)c1ccc(F)cc1`, “inactive”.
Turning to `C[C@@H]1CN([C@@H](C)CO)C(=O)c2cc(NS(=O)(=O)c3cn(C)cn3)ccc2O[C@@H](C)CCCCO[C@@H]1CN(C)C(=O)Nc1ccc(C(F)(F)F)cc1`, the growth inhibition call was “active”.
For the compound `C[C@@H]1CN([C@@H](C)CO)C(=O)c2cc(NC(=O)CCC(F)(F)F)ccc2O[C@@H]1CN(C)Cc1ccc(Oc2ccccc2)cc1`, the growth inhibition call is “inactive”.
Turning to `CCCN(CCC)[NH2+][O-]`, the growth inhibition call was “inactive”.
Under `CCCCOC(=O)[C@@H](N)CCC(=O)O` stands “inactive”; under `CC(C)NC(=O)N[C@@H]1C=C[C@H](CC(=O)O)O[C@H]1CO`, “inactive”; under `CCNC(=O)C[C@@H]1CC[C@H](NC(=O)C2CCOCC2)[C@@H](CO)O1`, “inactive”.
Consider `CNC1C(OC2C(OC3C(O)C(O)C(NC(=N)N)C(O)C3NC(=N)N)OC(C)C2(O)C=O)OC(CO)C(O)C1O.O=S(=O)(O)O` (stereo not given) [STREPTOMYCIN SULFATE [5mM; 10% aq DMSO + 5mM ethanolamine]], for which the growth inhibition call was “active”.
`CC(=O)O[C@@H]1CC[C@@]2(C)[C@@H](CC[C@]3(C)[C@@H]2C(=O)C=C2[C@@H]4[C@@H](C)[C@H](C)CC[C@]4(C)CC[C@]23C)[C@@]1(C)C(=O)O`: the growth inhibition call was “active”.
Consider `CC[C@H](C)[C@H](N)C1=N[C@H](C(=O)N[C@@H](CC(C)C)C(=O)N[C@H](CCC(=O)O)C(=O)N[C@H](C(=O)N[C@H]2CCCCNC(=O)[C@H](CC(N)=O)NC(=O)[C@@H](CC(=O)O)NC(=O)[C@H](Cc3cnc[nH]3)NC(=O)[C@@H](Cc3ccccc3)NC(=O)[C@H]([C@@H](C)CC)NC(=O)[C@@H](CCCN)NC2=O)[C@@H](C)CC)CS1`, for which the growth inhibition call is “active”.
Under `Cc1cc(=O)n2nc(C(=O)O)nc2[nH]1` stands “inactive”.
As to `Cc1noc(C)c1NC(=O)N(C)C[C@@H]1Oc2cc(Br)ccc2S(=O)(=O)N([C@@H](C)CO)C[C@H]1C`, the growth inhibition call is “inactive”.
For `C[C@@H]1CN([C@@H](C)CO)S(=O)(=O)c2ccc(C#Cc3ccccc3)cc2O[C@@H]1CN(C)C(=O)CN(C)C`, the growth inhibition call is “active”.
For the compound `Cc1ccc(S(=O)(=O)N(C)C[C@H]2Oc3ccc(NC(=O)Nc4cccc5ccccc45)cc3C(=O)N([C@@H](C)CO)C[C@H]2C)cc1`, the growth inhibition call was “inactive”.
